Measurements as given in PubChem BioAssay.

assay: JC-1 mitochondrial signal, unstimulated MM1S myeloma – cell-based, JC-1 fluorescence, 24 h, 100 nL compound, profiling panel (AID 1170); conditions: MM1S mitochondrial potential, higher = more signal; note: test concentration not given here

| SMILES | z-score |
| --- | --- |
| CO[C@H]1COC(=O)CCC[C@H](C)[C@H](OC)COC(=O)CC=C[C@@H]1C | -0.982 |
| CCO[C@H](c1cc(OC)cc([N+](=O)[O-])c1OC)[C@H](C)[C@@H](OC)[C@H](C)C=CCC(=O)OC | -0.236 |
| O=C1[C@H]2[C@H]3[C@H](O)[C@H](O)CC(=NOC[C@@H](O)COCc4ccco4)[C@@H]3CC[C@H]2C(=O)N1Cc1ccccc1 | -0.782 |
| COC(=O)CC=C[C@@H](C)[C@@H](C=NOC[C@@H](O)COCc1ccco1)OC | -0.281 |
| C[C@@H](c1ccccc1)N1C(=O)[C@H]2[C@H]3[C@H](O)[C@H](O)CC(=NNC(=O)OCc4ccccc4)[C@@H]3CC[C@H]2C1=O | -0.998 |
| CCOC(=O)[C@H](Cc1ccccc1)NC(=O)CCC1CC(OC(=O)NCc2ccc3c(c2)OCO3)CC2(CCCC(COC(=O)NCCOC)O2)O1 (stereo partly specified) | -1.37 |
| CCOC(=O)CCN1C(=O)[C@H]2[C@H]3[C@H](O)[C@H](O)CC(=NNC(=O)OCc4ccccc4)[C@H]3CC[C@H]2C1=O | 0.435 |
| COc1ccc(O[C@H]2C=C[C@@H](c3ccccc3)O[C@@H]2COC(=O)CCC(C)=NOC[C@@H](O)COCc2ccco2)cc1 | -1.12 |
| CCCCOC(OCCCC)C(O)CSc1ccc2ccccc2c1 (stereo unspecified) | -0.285 |
| CC(C)CON=C1C[C@@H](O)[C@@H](O)[C@@H]2[C@@H]3C(=O)N(Cc4ccc5c(c4)OCO5)C(=O)[C@@H]3CC[C@@H]12 | -1.49 |
| COC(=O)[C@H](C)NC(=O)CCC1CC(OC(=O)NCCc2ccc(F)cc2)CC2(CCCC(COC(=O)NCCc3ccccc3OC)O2)O1 (stereo partly specified) | -0.876 |
| CCN1C(=O)[C@H]2[C@@H]3C(=CC[C@H]2C1=O)C(=O)[C@H]1O[C@H]1[C@H]3O | -2.82 |
| C[C@H]1CC[C@@H](C(=O)O)N[C@@H]1c1cccc(N2CCCC2=O)c1 | -0.436 |
| CCOC(=O)CCN1C(=O)[C@H]2[C@H]3[C@H](O)[C@H](O)CC(=NO[C@@H]4O[C@H](CO)[C@@H](O)[C@H](O)[C@H]4O)[C@H]3CC[C@H]2C1=O | -0.171 |
| O=C1C2=CC[C@H]3C(=O)N(Cc4ccccc4)C(=O)[C@H]3[C@H]2[C@H](O)[C@@H]2O[C@H]12 | -2.91 |
| CC(CCC(=O)OC[C@H]1O[C@H](C#Cc2ccccc2)C=C[C@@H]1Oc1ccc(C)cc1)=NO[C@@H](C)c1cc(-c2c(C)cc(C)cc2C)no1 | 0.114 |
| CO[C@@H]1[C@H](O)CO[C@H]1C=Cc1ccccc1 | 0.859 |
| COc1ccc(O[C@H]2C=C[C@@H](c3ccccc3)O[C@@H]2COC(=O)NCc2cccc3ccccc23)cc1 | -0.225 |

| SMILES | z-score |
| --- | --- |
| CCOC(=O)CCN1C(=O)[C@H]2[C@@H]3C(=CC[C@H]2C1=O)C(=O)[C@H]1O[C@H]1[C@H]3O | -2.74 |
| COC(=O)[C@H](Cc1ccccc1)NC(=O)[C@@H](C)CO | -0.209 |
| CC(CCC(=O)OC[C@H]1O[C@H](C#Cc2ccccc2)C=C[C@@H]1Oc1ccc(C)cc1)=NO[C@H](C)c1cn([C@@H]2COC[C@H]2O)nn1 | -1.1 |
| COC(=O)[C@H](C)NC(=O)CC=C[C@@H](C)[C@@H]1C=C[C@H](O)[C@@H](CO)O1 | -0.463 |
| COc1ccc(O[C@H]2C=C[C@@H](c3ccccc3)O[C@@H]2CON=C(C)CCN2CCCc3nc(C)c(C)cc32)cc1 | -0.294 |
| COC(=O)[C@H](CCSC)NC(=O)CC=C[C@@H](C)CO | -1.62 |
| CC(CCN1CCc2nc(-c3ccccc3)c(-c3ccccc3)cc2C1)=NO[C@@H](C)c1cc(-c2c(C)cc(C)cc2C)no1 | -1.62 |
| CCOC(=O)[C@H](CC(C)C)NC(=O)CCC1CC(OC(=O)NCc2ccc3c(c2)OCO3)CC2(CCCC(COC(=O)NCCc3ccc(Cl)cc3)O2)O1 (stereo partly specified) | -0.238 |
| CN1CCc2nc(-c3ccccc3)c(-c3ccccc3)cc2C1 | -0.201 |
| CC(C)CON=C1C[C@@H](O)[C@@H](O)[C@@H]2[C@@H]3C(=O)N([C@@H](C)c4ccccc4)C(=O)[C@@H]3CC[C@@H]12 | -0.389 |
| CC(CCC(=O)OC[C@H]1O[C@H](C#Cc2ccccc2)C=C[C@@H]1Oc1ccc(C)cc1)=NOC[C@@H](C)[C@H](OCc1ccccc1)C(C)C | -0.327 |
| CC1(C)O[C@H]2OC([C@H](O)CON3C(=O)c4ccccc4C3=O)[C@H](O)[C@H]2O1 (stereo partly specified) | 0.658 |
| C#CCCCON=C1C[C@@H](O)[C@@H](O)[C@@H]2[C@@H]3C(=O)N(CC)C(=O)[C@@H]3CC[C@H]12 | -0.533 |
| CCCC[C@H]1CN2[C@@H](CC[C@@H](C)[C@@H]2c2ccc(Br)cc2)C(=O)O1 | 0.94 |
| C[C@@H]1CC[C@H]2C(=O)O[C@@H](CN=[N+]=[N-])CN2[C@H]1c1ccc(Br)cc1 | -1.33 |
| CCOC(=O)[C@H](CC(C)C)NC(=O)CCC1CC(OC(=O)NCc2ccc3c(c2)OCO3)CC2(CCCC(COC(=O)NCCc3ccccc3OC)O2)O1 (stereo partly specified) | -0.501 |
| CCCNC(=O)OC[C@H]1O[C@H](CCON=C2C[C@@H](O)[C@@H](O)[C@@H]3[C@@H]4C(=O)N(CC)C(=O)[C@@H]4CC[C@@H]23)C=C[C@@H]1Oc1ccc(OC)cc1 | -0.39 |
| COCOc1ccc(Br)cc1C(=O)C=Cc1ccc2c(c1)OCO2 | -2.71 |
